Experimental findings from the supplement of paper PMC7156485 are described below.

± gives the standard deviation of the averaged measurements.

What all share (conditions): concentration: 10 µM; 24 h
In assay [1] the test system is HCC1569. Kind of assay: cell number relative to DMSO (% of DMSO); higher = more cells (less growth inhibition / toxicity). The gist of the method: (§1)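 Treatment: HCC1569 and TDF cells, 800 per well in 384-well plates with RPMI and 10% FBS, were given compounds at 10 µM for 24 h at 37 °C, in triplicate. Readout: after 3.7% formaldehyde fixation, cells were stained with a rabbit anti-H1.0 antibody, an AlexaFluor 647 secondary and DAPI. Reported values are H1.0 nuclear intensity or cell number as percent of the plate control, taken as the median of replicates, with positional smoothing for HCC1569.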

Assay [2] deals with TDF. The description is as above. The gist of the method:
as §1

Assay [3] deals with TDF. As to the kind of experiment: H1.0 immunofluorescence intensity relative to DMSO (% of DMSO); higher = stronger H1.0 induction, active = 120 or more. The gist of the method:
as §1

Assay [4] deals with HCC1569. Kind of assay: H1.0 immunofluorescence intensity relative to DMSO (% of DMSO); higher = stronger H1.0 induction, active = 140 or more. The gist of the method:
as §1
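Throughout, for H1.0 immunofluorescence intensity relative to DMSO: TDF is a line of transformed human dermal fibroblasts of mesenchymal origin.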
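Throughout, for cell number relative to DMSO: TDF denotes transformed human dermal fibroblasts of mesenchymal origin.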

Turning to `Nc1ccncc1` [4-Aminopyridine], the cell number with HCC1569 [1] turned out to be 101; with TDF [2], 103. In addition, the H1.0 immunofluorescence intensity with TDF [3] was 95.3 (inactive); in the assay on HCC1569 [4], 88 (inactive).

Regarding `CCCCCC=CCC=CCCCCCCCC(=O)NCCO` [Anandamide (18:2,n-6)], the cell number was determined as 100 with HCC1569 [1] and 108 with TDF [2]. Further, the figures for the H1.0 immunofluorescence intensity with TDF [3] and in the assay with HCC1569 [4] were 99.1 (inactive) and 94.4 (inactive), respectively.

Regarding `C[N+](C)(C)CC#CCN1CCCC1=O.[I-]` [Oxotremorine methiodide], the cell number in the assay on HCC1569 [1] came to 106; with TDF [2], 97. Further, the H1.0 immunofluorescence intensity in the assay on TDF [3] was 100 (inactive); in the assay with HCC1569 [4], 98.8 (inactive).

Take `CC1CCC2C(C)C3C(CC4C5CCC6CC(O)CCC6(C)C5CCC43C)N2C1` (stereo not drawn) [Demissidine]: the cell number with HCC1569 [1] amounted to 97.9; with TDF [2] it was 92.2. The H1.0 immunofluorescence intensity with TDF [3] is 102 (inactive); with HCC1569 [4], 92.6 (inactive).

As for `O=c1cccc2n1CC1CNCC2C1` (single isomer, unassigned; (-)) [(-)-Cytisine], the cell number with HCC1569 [1] came out at 103; with TDF [2], 85.2. Further, the H1.0 immunofluorescence intensity in the assay on TDF [3] is 102 (inactive); in the assay on HCC1569 [4] it was 96.6 (inactive).

Take `CC1(CO)C(O)CCC2(C)C1CCC1CC3CC12CCC3(O)CO` (stereo not drawn) [Aphidicolin]: the values for the cell number in the assay with HCC1569 [1] and with TDF [2] were 79.6 and 55.2, respectively. Moreover, the H1.0 immunofluorescence intensity in the assay with TDF [3] was 108 (inactive); in the assay on HCC1569 [4], 95.2 (inactive).

As to `Cl.Oc1ccc2c3c1OC1c4[nH]c5ccccc5c4CC4(O)C(C2)N(CC2CC2)CCC314` (stereo not drawn) [Naltrindole.HCl], the cell number is 103 with HCC1569 [1] and 99.3 with TDF [2]. Further, the H1.0 immunofluorescence intensity is 93.2 (inactive) in the assay on TDF [3] and 107 (inactive) with HCC1569 [4].

Turning to `COc1ccc(Cc2nccc3cc(OC)c(OC)cc23)cc1OC.Cl` [Papaverine hydrochloride], the cell number with HCC1569 [1] came out at 87.1 ± 1.7; in the assay with TDF [2] it was 77.7 ± 7.8. Moreover, the results for the H1.0 immunofluorescence intensity with TDF [3] and in the assay with HCC1569 [4] were 102 (inactive) and 126 (inactive), respectively.

In the case of `Nc1ncnc2c1ncn2C1OC(COP(=O)(O)CP(=O)(O)OP(=O)([O-])[O-])C(O)C1O.[Li+].[Li+]` (stereo not drawn) [alpha,beta-Methylene adenosine 5'-triphosphate dilithium], the cell number in the assay on HCC1569 [1] is 102; with TDF [2], 109. Also, the H1.0 immunofluorescence intensity is 87.9 (inactive) in the assay with TDF [3] and 96.4 (inactive) in the assay with HCC1569 [4].

Regarding `CC(N)C(=O)OC(C)(C)Cc1ccc(Cl)cc1.Cl` (stereo not drawn) [Alaproclate hydrochloride], the cell number in the assay with HCC1569 [1] came out at 102; with TDF [2], 111. In addition, the H1.0 immunofluorescence intensity is 88.2 (inactive) in the assay with TDF [3] and 88.6 (inactive) in the assay on HCC1569 [4].

`O=C(O)CCCc1ccc(N(CCCl)CCCl)cc1` [Chlorambucil]: the figures for the cell number in the assay on HCC1569 [1] and in the assay on TDF [2] were 86.2 ± 2.5 and 85.1 ± 7.6, respectively. The H1.0 immunofluorescence intensity in the assay on TDF [3] was 97.1 (inactive); in the assay on HCC1569 [4] it was 98.4 (inactive).

For the molecule `Br.CC(Cc1ccc(O)cc1)NCC(O)c1cc(O)cc(O)c1` (stereo not drawn) [Fenoterol hydrobromide], the cell number came to 104 in the assay with HCC1569 [1] and 105 in the assay with TDF [2]. Further, the H1.0 immunofluorescence intensity is 88.3 (inactive) with TDF [3] and 112 (inactive) in the assay on HCC1569 [4].

`CN1CCc2cc3c(cc2C1C1OC(=O)c2c1ccc1c2OCO1)OCO3` (single isomer, unassigned; (+)) [(+)-Bicuculline]: the cell number in the assay with HCC1569 [1] was found to be 92.1 ± 16; in the assay with TDF [2], 89.1 ± 15. In addition, the H1.0 immunofluorescence intensity is 98.9 (inactive) in the assay with TDF [3] and 92.6 (inactive) in the assay with HCC1569 [4].

On to `C=CCN1CCC23c4c5ccc(O)c4OC2C(=NN=C2CCC4(O)C6Cc7ccc(O)c8c7C4(CCN6CC=C)C2O8)CCC3(O)C1C5.Cl.Cl` (stereo not drawn) [Naloxonazine dihydrochloride], for which the cell number with HCC1569 [1] was 77.5; with TDF [2], 62.9. Further, the H1.0 immunofluorescence intensity in the assay with TDF [3] is 126 (active); in the assay on HCC1569 [4], 121 (inactive).

`CCCCCN(C)CCC(O)(P(=O)([O-])O)P(=O)(O)O.[Na+]`: the cell number was found to be 99.5 in the assay with HCC1569 [1] and 105 in the assay with TDF [2]. Further, the results for the H1.0 immunofluorescence intensity in the assay on TDF [3] and in the assay with HCC1569 [4] were 89.4 (inactive) and 102 (inactive), respectively.

Consider `C=CCN1CC(C(=O)N(CCCN(C)C)C(=O)NCC)CC2c3cccc4[nH]cc(c34)CC21` (stereo not drawn) [Cabergoline], for which the cell number was determined as 109 with HCC1569 [1] and 102 in the assay on TDF [2]. Also, the H1.0 immunofluorescence intensity in the assay with TDF [3] was 96.1 (inactive); in the assay on HCC1569 [4], 102 (inactive).

For the molecule `Cl.NCCc1c[nH]c2ccc(O)cc12` [Serotonin hydrochloride], the cell number with HCC1569 [1] was 102; in the assay with TDF [2], 118. In addition, the H1.0 immunofluorescence intensity in the assay with TDF [3] is 90.1 (inactive); with HCC1569 [4], 92.2 (inactive).

Turning to `CC1CCC2C(C)C3CCC4(O)C(CC5C4CC(=O)C4CC(=O)CCC45C)C3CN2C1` (stereo not drawn) [Sevedindione], the cell number came out at 99.8 in the assay on HCC1569 [1] and 110 in the assay on TDF [2]. In addition, the H1.0 immunofluorescence intensity in the assay on TDF [3] was 91.7 (inactive); in the assay with HCC1569 [4], 85 (inactive).

As for `O=C(O)C(=O)c1cn(Cc2ccccc2)c2ccc(-c3ccc(OC(F)(F)F)cc3)cc12`, the cell number worked out at 99.9 with HCC1569 [1] and 106 in the assay on TDF [2]. For the same molecule, the results for the H1.0 immunofluorescence intensity in the assay with TDF [3] and in the assay on HCC1569 [4] were 94 (inactive) and 99.4 (inactive), respectively.

With `CCC1(C2=NCCN2)Cc2ccccc2O1.Cl` (stereo not drawn) [Efaroxan hydrochloride], the cell number in the assay on HCC1569 [1] stood at 103; with TDF [2] it was 105. Moreover, the H1.0 immunofluorescence intensity was 93.1 (inactive) in the assay with TDF [3] and 94 (inactive) in the assay on HCC1569 [4].

Regarding `CCCCCCC(=O)CCCCCCC=CCC(O)C(O)C(N)(CO)C(=O)O` (stereo not drawn) [Myriocin], the cell number with HCC1569 [1] was 100; in the assay on TDF [2], 92.4. For the same molecule, the H1.0 immunofluorescence intensity with TDF [3] was 99.4 (inactive); in the assay with HCC1569 [4] it was 87.9 (inactive).

For the molecule `CC1OC(=O)C2CC3CCCCC3C(C=CC3CCCC(C)N3C)C12` (single isomer, unassigned; (+)) [(+)-Himbacine], the values for the cell number in the assay with HCC1569 [1] and in the assay with TDF [2] were 102 and 112, respectively. For the same molecule, the H1.0 immunofluorescence intensity is 91 (inactive) in the assay on TDF [3] and 109 (inactive) in the assay on HCC1569 [4].
